Measured values reported in PubChem BioAssay AID590 (National Center for Advancing Translational Sciences (NCATS), 2007).
Out of some 59,000 compounds screened, about 6,500 (11%) were called active. Roughly 15% stayed inconclusive and do not appear here. Rule as the data show it: active = max dye-equivalent concentration above about 10 nM; inconclusive = mostly about 1.1 nM to 9.6 nM; inactive = weaker than that. The sample as a whole holds a higher share of actives than the screen did. More than one record can exist for a structure, and the calls need not agree.

Test: qHTS Assay for Spectroscopic Profiling in A350 Spectral Region
Settings: Compound autofluorescence, 340/450 nm, Alexa 350 dye-equivalents; hits give high values
From the text: NIH Molecular Libraries Screening Centers Network [MLSCN]
NIH Chemical Genomics Center [NCGC]
Occasionally, the artifactual effect may originate from the compounds own spectral or other biophysical properties which generally tend to track its assay concentration. Pre-screening/profiling the library with respect to the compounds spectral properties should help one exclude false positives early on. While the most informative fluorescent profiling data set is obtained by performing a full excitation and emission scan of each well by using a monochromator-based plate reader, such an approach is practical only on a very limited scale as scanning each well requires long time. An alternative approach, applied here, is to perform plate reader scans using selected excitation and emission wavelength pairs to generate a multidimensional relational database that correlates compound concentration and the respective relative fluorescence intensity at a given wavelength set. A standard curve of Alexa 350 (A 350) present on each plate as six-point concentration series, was used to compute a normalized fluorescence response, termed dye-equivalent concentration, for each compound at each concentration.
NCGC Assay Protocol Summary:
100 mM Tris buffer, pH 8.0
The wells in columns 1 through 4 of a Kalypsys polypropylene 1536-well compound plate were filled with standard solutions of fluorophore corresponding to the spectral region of interest. Solutions of A 350 were placed in the following wells: I1, J1: 3 mM, I2, J2: 300 uM, I3, J3: 30 uM, I4, J4: zero (DMSO), K1, L1: 3 uM, K2, L2: […], K3, L3: 300 nM, K4, L4: zero (DMSO).
Six uL of buffer were dispensed to 1536-well Greiner black plates. Compounds and dye standards (23 nL) were transferred via Kalypsys PinTool. The plates were incubated for 15 min at room temperature, and then read on ViewLux (Perkin-Elmer) High-throughput CCD imager using 340 nm and 450 nm excitation and emission filter set.
Keywords: NIH Roadmap, MLSCN, MLI, MLSMR, qHTS, NCGC, A350, A-350, Fluorescent Profiling.

Row | Structure (SMILES) | max dye-equivalent concentration | outcome
1 | C[C@H](Br)C(=O)N[C@H](CO)C(=O)O | inactive | 
2 | COC(=O)COc1cc(C)cc2oc(=O)c3c(c12)CCCC3 | inactive | 
3 | C[C@]12CC[C@H](O)CC1=CC[C@@H]1[C@H]2CC[C@]2(C)C(=O)CC[C@H]12 | inactive | 
4 | CC(C)(O)[C@H]1[C@H]2OC(=O)[C@@H]1[C@]1(O)C[C@H]3O[C@]34C(=O)O[C@H]2[C@]14C | inactive | 
5 | CCN1C[C@]2(C)CC[C@H](O)[C@@]34[C@@H]5CC6[C@@H](OC)C[C@@](O)([C@@H]5[C@@H]6O)[C@H](C[C@@H]23)[C@H]14 | inactive | 
6 | C=CCN1C(=O)C2(C(C(=O)OCC)=C(N)Oc3c2c(=O)oc2ccccc32)c2ccccc21 (stereo unspecified) | inactive | 
7 | CC(=O)O[C@H]1CC[C@@]2(C)[C@@H](CC[C@H]3[C@H]2CC(=O)[C@]2(C)[C@@H]3C[C@@H](N3CC3)[C@H]2C(C)=O)C1 | inactive | 
8 | NCCc1ccc(S(=O)(=O)F)cc1 | inactive | 
9 | CC[C@]1(O)C(=O)OCc2c1cc1n(c2=O)Cc2cc3ccccc3nc2-1 | 2600 nM (active) | 
10 | CN1CCN(C(=O)O[C@@H]2c3nccnc3C(=O)N2c2ccc(Cl)cn2)CC1 | inactive | 
11 | C[C@H]1CC[C@@]2(NC1)O[C@@H]1C[C@H]3[C@@H]4CC=C5C[C@@H](O)CC[C@]5(C)[C@@H]4CC[C@]3(C)[C@@H]1[C@@H]2C | inactive | 
12 | CC[N+]1(C)CCCC(OC(=O)C(O)(c2ccccc2)c2ccccc2)C1 (stereo unspecified) | inactive | 
13 | Cc1ccc(S(=O)(=O)O[C@H]2CN3CCC2CC3)cc1 | inactive | 
14 | CC[C@@](O)(C(=O)O)c1cc2n(c(=O)c1CO)Cc1cc3ccccc3nc1-2 | 920 nM (active) | 
15 | c1csc(CN2CCCC3(CCNCC3)C2)n1 | inactive | 
16 | O=C(c1cc2nc(-c3ccccc3)cc(-c3ccccc3)n2n1)N1CCC2(CC1)OCCO2 | 48 nM (active) | 
17 | CCN1c2nc3c(C)cccn3c(=O)c2CC2(C(=O)N(C)C(=O)N(C)C2=O)C1C (stereo unspecified) | 38 nM (active) | 
18 | c1csc(CN2CC3(CCNCC3)C2)n1 | inactive | 
19 | CC(C)(O)/C=C\C(=O)[C@](C)(O)[C@H]1[C@H](O)C[C@]2(C)[C@@H]3CC=C4[C@@H](C=C(O)C(=O)C4(C)C)[C@]3(C)C(=O)C[C@@]12C | inactive | 
20 | C[C@]12CC[C@H](O)C[C@@H]1CC[C@H]1[C@H]2CC[C@]2(C)C(=O)CC[C@@H]12 | 64 nM (active) | inactive
21 | CN1[C@@H]2CC[C@H]1CC(OC(=O)c1cc(Cl)cc(Cl)c1)C2 (stereo partly specified) | inactive | 
22 | Cc1cccc(-n2c(C)nc3cc(C(=O)N4CCC5(CC4)OCCO5)ccc32)c1 | inactive | 
23 | COc1cc(C[C@H](C)N)c(OC)cc1I | inactive | 
24 | C[N+]1(C)C2CC(OC(=O)C(CO)c3ccccc3)CC1[C@@H]1O[C@H]21 (stereo partly specified) | inactive | 
25 | CC1=CC(=O)C2=C(C)C[C@H](O)[C@@H]3[C@@H](OC(=O)[C@H]3C)[C@H]12 | inactive | 
